Test results from ChEMBL document CHEMBL3988442, “University of Dundee, Small-Polar-MMV Screening Library” (2021).
Among all 53,000 compounds or so, about 900 (1.7%) showed an effect of 50% or more. Many of the other results were omitted from the sample, so strong results are more common in it than they were.

The molecules below were run on Mycobacterium tuberculosis (assay: Cornell - Phenotypic assay to identify agents that inhibit growth of Mycobacterium tuberculosis). Settings: 10 mM as filed; unlikely as a test dose.
Type: functional
Design: scale not given: direction of the effect not stated beside the values

Row | Compound | Percent Effect [%]
1 | Cc1ccccc1CNC(=O)CNc1ccc(OC2CCOC2)cc1 (configuration not stated) | 74.57
2 | CS(=O)(=O)N1CCN(C(=O)c2cncs2)CC(C(N)=O)C1 (configuration not stated) | 53.86
3 | OC1(CNCCc2csc(-c3cccnc3)n2)CCNC1 (configuration not stated) | 6.154
4 | CN(Cc1ccco1)[C@@H]1CN(C(=O)C2CCOCC2)C[C@@H]2CCCO[C@@H]21.O=C(O)C(F)(F)F | -2.901
5 | Cc1c(C(=O)N2CCN(C)CC2)n(C)c2ccc(Cl)cc12 | 29.74
6 | CCC(Nc1nc(C(C)C)nc2c1cnn2C)c1ccc(O)cc1 (configuration not stated) | 1.347
7 | CC(C)CNc1cc(-c2c[nH]nc2C2CCN(C(=O)C3CC3)C2)ccn1 (configuration not stated) | 30.66
8 | COc1ccc(Cl)cc1C(=O)N1C[C@@H](NC(=O)N(C)C)[C@H](C(C)C)C1 | -26.21
9 | Fc1cc(Oc2ccc(C(F)(F)F)cn2)cc(F)c1CN1CCCC1 | 17.52
10 | Cc1ccc(NC(=O)Cn2cc(I)cn2)cc1 | 2.116
11 | CC(C)c1nn(C)c(N(C)C)c1CNCC(O)c1ccccc1 (configuration not stated) | 39.56
12 | CCc1ccc(S(=O)(=O)Nc2cnc(N3CCOCC3)nc2)cc1 | 24.89
13 | Cc1cc2cccc(NC(=O)N3CCC(N4CCSCC4)CC3)c2o1 | 26.32
14 | FC(F)c1nnc2ccc(N3CCC4(CCCCC4)C3)nn12 | 52.01
15 | COc1ccc2[nH]c(CNc3cc(C4CCNCC4)nc(C)n3)cc2c1 | 70.58
16 | COc1ccc(C2CCCN2C(=O)Nc2ccc(OC)nc2)cc1 (configuration not stated) | 1.248

Row | Compound | Percent Effect [%]
17 | CC(C)N(Cc1ccc(Cl)c(Cl)c1)C(=O)CCn1cncn1 | 29.65
18 | CCc1nc2ccccc2c(=O)n1CC1(O)CCN(CC(=O)OC)CC1 | 13.86
19 | O=S(=O)(c1cccnc1)N1CCCCC1CCN1CCOCC1 (configuration not stated) | -15.47
20 | CCCC(=O)N(CCN1CCOCC1)c1nc2c(OC)ccc(C)c2s1.Cl | -1.479
21 | Cc1cc(C(F)F)nn1C(C)C(=O)NCc1ncc[nH]1 (configuration not stated) | 51.24
22 | O=C(Cc1ccon1)Nc1cncc(Br)c1O | 58.04
23 | CC(C)c1cc(N2CCC(CCC(=O)NC3CC3)CC2)n2nccc2n1 | 19.75
24 | CN(C)C(=O)C1CN(c2ccncn2)CCN(C2CCOCC2)C1 (configuration not stated) | -28.59
25 | CCCc1noc(CN2CCCC2c2ccsc2)n1 (configuration not stated) | 52.86
26 | CC(=O)N1CCC(Cc2cnc(Nc3cc(C)on3)cn2)CC1 | -2.54
27 | CC(=O)N1CCCC1c1nc(C)c2c(n1)N(Cc1ccccn1)CCC2 (configuration not stated) | -10.82
28 | CC(C)c1noc(CN(Cc2ccc(F)cc2)C2CC2)n1 | -14.54
29 | CC1(C(=O)NCCCOc2ccccc2F)CC(=O)N2C=CC=CC2=N1 (configuration not stated) | 24.68
30 | CSc1cccc(CN(C)C(=O)c2cccc(C3CCCNC3)c2)c1 (configuration not stated) | 36.25
31 | CCOC(=O)NCCC(O)c1ccoc1 (configuration not stated) | 23.86
32 | Cc1ccc(-c2nc(CN3CC(n4nc(C)cc4C)C3)no2)cc1 | 102.5
